A selection: hits, their analogues and other compounds. The true share with any hit is near 2.5%.
Anesthetic bind – qHTS Assay for Identification of Novel General Anesthetics. Ferritin light chain (Equus caballus), P02791. AID 485281, 2010. hit rate 0.074% among 350,000. Potency, µM (doses to about 77.5 µM), for the others: top-dose activity change, negative = displacement, actives largely listed as inhibitors. apoferritin/1-aminoanthracene competitive binding, fluorescence; also: potency is read from the fitted curve at half-maximal effect; % is scaled to controls: 0 for no effect and ±100 for the full control effect; nearly all actives have a fitted effect of over 20% in size
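Horse-spleen apoferritin (10 uM) in 50% saturated 1-aminoanthracene in PBS was incubated 10 min at room temperature with compound. Fluorescence (ex 380, em 535 nm) was normalized to free and bound 1-AMA, with concentration-response fitted by a four-parameter Hill equation.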
ClpP mod – qHTS Assay for Activators of ClpP; hit rate 1.9% among 340,000; purified B. subtilis ClpP, FRET peptide cleavage, 20 min; Potency, µM (series often up to 57.5 µM), for the others: at the highest dose activity change, negative = active; active = well fitted falling curve with a large enough effect; inconclusive = small, poorly fitted or top-dose-only effect; inactive = no such curve, though single readings can be large or run the other way; also: potency is read from the fitted curve at half-maximal effect; the source files actives as falling curves though it sought activators and does not explain the sign; nearly all actives have a fitted effect of over 65% in size
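FRET quenching reversal measured ClpP activation: 10 microg/mL B. subtilis ClpP at pH 8 with the FRET-FV decapeptide, read at 430 nm after 320 nm excitation. The 20-min minus 0-min signal was scaled between DMSO/no-enzyme wells and ADEP (5.8 microM final).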
TrxR1 substrate – qHTS Assay for Substrates of Mammalian Selenoprotein Thioredoxin Reductase 1 (TrxR1): qHTS; hit rate 0.01% among 390,000; AID 588456, 2011; purified TrxR1 substrate turnover, NADPH consumption readout; Potency, µM (titrated, usually from 114 µM), without a hit: at the top dose activity change, negative = substrate turnover; also: potency is read from the fitted curve at half-maximal effect; % is scaled to controls: 0 for no effect and ±100 for the full control effect; nearly all actives have a fitted effect of over 50% in size
Target sequence (O89049 whole entry, looked up): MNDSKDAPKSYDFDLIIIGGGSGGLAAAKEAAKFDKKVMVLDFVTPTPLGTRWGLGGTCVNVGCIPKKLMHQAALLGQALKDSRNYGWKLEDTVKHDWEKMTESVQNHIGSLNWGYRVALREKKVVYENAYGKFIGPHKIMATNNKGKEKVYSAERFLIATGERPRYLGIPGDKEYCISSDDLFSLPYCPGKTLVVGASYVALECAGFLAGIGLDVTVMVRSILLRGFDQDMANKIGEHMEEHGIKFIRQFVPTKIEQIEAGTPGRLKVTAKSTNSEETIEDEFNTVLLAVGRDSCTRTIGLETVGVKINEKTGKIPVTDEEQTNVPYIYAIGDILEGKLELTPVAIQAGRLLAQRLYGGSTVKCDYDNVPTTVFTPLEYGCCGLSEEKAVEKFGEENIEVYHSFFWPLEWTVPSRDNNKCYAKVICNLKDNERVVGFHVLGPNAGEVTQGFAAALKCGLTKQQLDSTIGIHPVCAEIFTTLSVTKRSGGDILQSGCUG
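Rat TrxR1, dispensed at 90 nM, was prereduced with 400 uM NADPH (final) for 5 min at ~22 deg C, then incubated with compound 15 min before 400 uM selenite. A first-read NADPH fluorescence drop versus no-compound background flagged substrates.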
miR-21 reporter – qHTS Assay for Modulators of miRNAs and/orActivators of miR-21; 340,000 tested, under 10 active; Potency, µM (top dose mostly 38.3 µM), for inactives: at the highest dose activity change, positive = activation, most hits filed as activators; HeLa miR-21 FLuc reporter, luciferase, 48 h; AID 2288, 2010;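 also: % of control where 0% means no effect; miR-21 action dims this reporter so a rising signal means less miR-21 action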
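HeLa cells endogenously expressing miR-21, stably carrying CMV-driven firefly luciferase with a downstream miR-21 binding site, 2000 cells/well. Titrations up to approximately 40 uM, 48 hours; luciferase luminescence read.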
TrxR1 inh – qHTS Assay for Inhibitors of Mammalian Selenoprotein Thioredoxin Reductase 1 (TrxR1): qHTS; hit rate 1% among 390,000; Potency, µM (top dose mostly 114 µM), for inactives: at the top dose activity change, negative = inhibition, actives largely listed as inhibitors; recombinant rTrxR1, NADPH fluorescence consumption, selenite substrate; AID 588453, 2011; Thioredoxin reductase 1, cytoplasmic (Rattus norvegicus), O89049; also: potency is read from the fitted curve at half-maximal effect; % is scaled to controls: 0 for no effect and ±100 for the full control effect; nearly all actives have a fitted effect of over 65% in size
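Rat TrxR1 (90 nM in the dispensed reagent) was pre-reduced with 400 uM NADPH for 5 min at room temperature, then incubated with compound for 15 min. After 400 uM selenite was added, NADPH fluorescence (Ex 340/Em 450 nm) was followed for 8 min.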
Active calls of the source: *; ? = inconclusive; nt = no result shown; [ ] = remark or other dose. Unless noted, calls follow the shape of the dose curve; as a rule, active = well fitted curve in the direction sought with a large enough effect; inconclusive = small, poorly fitted or top-dose-only effect, or another doubt; inactive = no such curve, though single readings can be large; an effect the other way counts as inactive or inconclusive.

SMILES | Anesthetic bind | ClpP mod | TrxR1 substrate | miR-21 reporter | TrxR1 inh
COc1ccc(F)cc1S(=O)(=O)NCC(c1ccco1)S(=O)(=O)c1ccc(F)cc1 (stereo not drawn) | 0% | -2% | -6%[57.1 µM] | 14% | 0.89µM*
CC(=O)c1ccc2c(c1)C1C=CCC1C(c1ccncc1)N2 (stereo not drawn) | -15% | -6% | -9% | -33% | ?
Cc1nnc2sc(SCC(=O)Nc3ccc(Br)cc3)nn2c1=O | -5% | 25µM* | 2%[57.1 µM] | -8% | 2%[57.1 µM]
COc1ccc(C(=O)COc2ccc(F)cc2)c(O)c1 | -3% | nt | 3% | -41% | 20%
CCc1ccc(NC(=O)CSC2=Nc3ccccc3C3=NC(CC(=O)NC4CCCCC4)C(=O)N23)cc1 (stereo not drawn) | -1% | 0% | -3%[57.1 µM] | -3% | 13%[57.1 µM]
CC(C)C[C@H](NC(=O)[C@H](Cc1cnc[nH]1)NC(=O)[C@@H](N)Cc1cnc[nH]1)C(=O)NCC(=O)NCC(=O)N[C@@H](C)C(=O)N[C@@H](CCCCN)C(=O)N[C@@H](CCC(N)=O)C(=O)N[C@@H](C)C(=O)NCC(=O)N[C@@H](CC(=O)O)C(=O)N[C@H](C(=O)O)C(C)C | -6% | nt | nt | nt | nt
CC(=O)NCCn1c(SCC(=O)NC2CCCCC2)nc2ccccc2c1=O | -2% | 32µM* | -5% | 0% | -5%[57.1 µM]
CCOC(=O)c1ccc(CNc2ncnc3nc[nH]c23)cc1 | nt | -5% | 7%[0.0914 µM] | nt | 0%
Cc1ccc(-n2ncc3c(NC4CCCCC4)ncnc32)cc1 | 2% | ? | 15%[57.1 µM] | -2% | 21%[57.1 µM]
COc1ccccc1/C=N/n1c(N)c(C(=O)NC2CCCCC2)c2nc3ccccc3nc21 | -7% | 44% | 11% | 0% | -18%
COc1ccc(/C=C2\SC(=NCc3ccccc3)NC2=O)cc1 | ? | 22µM* | -5% | 2% | -1%
CCOc1ccc(NC(=O)c2nc(S(=O)(=O)Cc3ccc(F)cc3)ncc2Cl)cc1 | nt | 1% | 1% | nt | 4.5µM*
COc1ccc2[nH]c(=O)c(C(c3nnnn3CC3CCCO3)N3CCc4ccccc4C3)cc2c1 (stereo not drawn) | -6% | 32µM* | 21% | -6% | -8%
COc1ccc(-c2sc(N)nc2-c2ccccc2)cc1 | nt | 0% | 2% | nt | 1%
O=C(COc1ccc(Br)cc1)Nc1ccc(-c2nnc(-c3ccco3)o2)cc1 | 10% | 10µM* | 1% | -26% | -8%
Cc1ccc(C(=O)NCCn2c(N)c(C#N)c3nc4ccccc4nc32)cc1 | 424% | 22µM* | 141% | -7% | 93%
COc1ccc(CCNC(=O)c2cc(C3CC3)nc3c2cnn3C(C)C)cc1OC | nt | -4% | -5% | nt | 22%
CCCc1[nH]nc2c1C(Cc1ccccc1)C(C#N)=C(N)O2 (stereo not drawn) | -9% | -11% | -2% | -5% | ?
CCOC(=O)CSc1nc(N)c(C#N)c(-c2ccc(OCC)cc2)c1C#N | 11% | 30% | 29% | -36% | -1%
Oc1ccc(NC(=S)Nc2ccccc2)cc1 | -10% | 0% | 16%[57.1 µM] | -13% | -7%[57.1 µM]
Cc1ccc(/C=C/c2nnc(-c3ccccc3)o2)cc1 | -12% | 32µM* | 6% | -34% | 19%
COc1ccccc1NC(=O)CSc1nc(O)cc(=O)n1C | 4% | -2% | 12%[57.1 µM] | -4% | 2%[11.4 µM]
Cc1cccn2c(=O)c3cc(C(=O)NCCc4ccccc4)c(=N)n(CCCn4ccnc4)c3nc12 | 102% | 18µM* | 105%[57.1 µM] | 10% | 33%[57.1 µM]
O=C(CNc1cccc(S(=O)(=O)N2CCOCC2)c1)Nc1cccc(Br)c1 | nt | 28µM* | -2% | nt | 15%
CCCOC(=O)c1cc(-c2ccc(/C=C3/C(=O)N(C)C(=O)C(C#N)=C3C)o2)ccc1Cl | nt | 3% | 2% | nt | 18µM*
SMILES | Anesthetic bind | ClpP mod | TrxR1 substrate | miR-21 reporter | TrxR1 inh
O=C(NCc1ccco1)c1cc2nc(-c3ccc4c(c3)OCO4)cc(C(F)(F)F)n2n1 | 1% | ? | 1% | -16% | -5%
CC1(C)CC(=O)C(CS(=O)(=O)c2ccccc2)=C(O)C1 | 32µM* | -1% | 5% | 0% | 50µM*
Cc1cccc(CNC(=O)Cn2c(-c3cccs3)cc3ccccc32)c1 | 48% | 14µM* | 17% | 0% | -1%
C[N+](C)(C)CCN(Cc1ccc(Cl)cc1)c1ccccn1 | -8% | 25µM* | 12%[57.1 µM] | 9% | 9%[57.1 µM]
COc1cc(OC)c(C(=O)Nc2cccc(C(C)=O)c2)cc1OC | -14% | 16µM* | 8%[57.1 µM] | -40% | 12%[57.1 µM]
CCCC(c1nnnn1CCc1ccccc1)N1CCN(C2CCCC2)CC1 (stereo not drawn) | -22% | 0.79µM* | -5% | -2% | -26%
CN1C(=O)c2cccc3c(Cl)ccc(c23)C1=O | -11% | 16µM* | 18% | -2% | -15%
CCOc1ccc(C(=O)Nc2cc3c(cc2N2CCCC2)n(C)c(=O)c(=O)n3C)cc1OCC | 75% | 28µM* | 94% | 0% | -10%
O=C(CNC(=O)C1CCCCC1)OCC(=O)c1ccc([N+](=O)[O-])cc1 | nt | -5% | 8%[0.0914 µM] | nt | 6%[0.0914 µM]
Cc1ccc(N(C)C(=O)C2CCN(S(=O)(=O)c3cn(C)cn3)CC2)cc1 | 56% | -4% | 5%[57.1 µM] | -7% | 16%[57.1 µM]
COc1ccc(-c2nc(CN3CCC(C(=O)NCCCOC(C)C)CC3)c(C)o2)cc1OC | 0% | -15% | 17% | 0% | 24%

From PubChem
